Inconclusive results are not listed. Values without a mark were called inactive. The source made the active and inactive calls. The call rests on the fitted dose curve; in most records, active means well fitted inhibition curve with a large enough effect; inconclusive means small, poorly fitted or top-dose-only effect; inactive means flat fitted curve, though single readings scatter.

For assay [1], the target named is Calcium and integrin-binding protein 1 (Homo sapiens) (UniProt Q99828). In words: Primary qHTS for Identification of Calcium Integrin Binding Protein 1 (CIB1) Competitor (AID 1508620).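 Further: GST tagged CIB1 binding a fluorescein labelled alphaIIb integrin peptide tracer; top concentration of the series differs between compounds.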 Put shortly:
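CIB1-GST (1 uM final) and compound incubated 15 min at room temperature before adding FITC-alphaIIb peptide tracer (100 nM final). Competition for binding read by fluorescence polarization (ex 480, em 540) after another 15 min at room temperature.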
(In general: qHTS replaces the single test concentration by a dilution series.)

Assay [2] in a line: Primary qHTS for inhibitors of nuclear receptor binding SET domain protein 2 (NSD2) in an isogenic RCH-ACV NSD2 p.E1099K mutant (9B) (AID 1645876). Further: nearly all actives have a fitted effect of over 70% in size. Further: potency means the concentration at half of the fitted maximal effect.
On the % scale 0 is the no-effect control and ±100 the full control effect.

Sequence of Calcium and integrin-binding protein 1 (Homo sapiens) (Q99828 whole entry, looked up): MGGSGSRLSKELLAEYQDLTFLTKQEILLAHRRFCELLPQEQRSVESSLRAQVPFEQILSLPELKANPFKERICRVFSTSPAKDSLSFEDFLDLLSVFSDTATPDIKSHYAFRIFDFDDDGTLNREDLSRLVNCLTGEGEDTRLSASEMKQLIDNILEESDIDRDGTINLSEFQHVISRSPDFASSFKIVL

With `CC(=O)NC1C(OC(C)(C)C2CCC3(C)C=C(C4CCC5C4(C)CC(O)C4OC(C(C)(C)O)CCC45C)CCC3O2)OC(CO)C(O)C1O` (stereo not drawn), the Potency entry in assay [1] and in assay [2] was “inactive” each time.
For the compound `O=C(O)c1cc2cccc([N+](=O)[O-])c2[nH]1`, the Potency result in assay [1] and in assay [2] was “inactive” throughout.
On to `C=C(C)C1Cc2cc(C(=O)OC3OC(CO)C(O)C(O)C3O)ccc2O1` (stereo not drawn), for which the Potency entry in assay [1] and in assay [2] was “inactive” each time.
As to `COC(=O)c1cc(OC)c(O[C@@H]2O[C@@H](C)[C@H](O)[C@@H](O)[C@H]2O)c(OC)c1`, the Potency entry in assay [1] and in assay [2] was “inactive” throughout.
Consider `CC(=O)N[C@@H](C(=O)O[C@H]1CCC(C)(C)[C@@H]2CCC3=C(COC3=O)[C@@]12C)C(C)C`, for which the Potency entry in assay [1] and in assay [2] was “inactive” each time.
Consider `C[C@@H]1O[C@@H](O[C@H]2[C@H](O[C@H]3[C@H](O[C@H]4CC[C@@]5(C)C(CC[C@]6(C)C5CC=C5[C@@H]7CC(C)(C)CC[C@]7(C(=O)O[C@@H]7O[C@H](CO)[C@@H](O[C@@H]8O[C@@H](C)[C@H](O)[C@@H](O)[C@H]8O)[C@H](O)[C@H]7O)CC[C@]56C)C4(C)C)OC[C@H](O)[C@@H]3O)O[C@H](CO)[C@@H](O)[C@@H]2O)[C@H](O)[C@H](O)[C@H]1O` (stereo partly drawn), for which the activity change, negative = inhibition in assay [1] was -0.624% [at 12.4 µM]. The activity change, negative = viability loss in assay [2] is -8.33% [at 9.23 µM].
Consider `COc1c2c(c(C)c3c1C(=O)OC3)OC1(C)CC(O)C34OC(OC)(OC3(C)C)C(O)CC4(C)C1C2` (stereo not drawn), for which the Potency result in assay [1] and in assay [2] was “inactive” in each case.
For the compound `CC1(C)CCCC2(C)C=C(C(=O)O)C(O)CC12` (stereo not drawn), the Potency result in assay [1] and in assay [2] was “inactive” in each case.
With `Cc1cc(C)cc(C(=O)NOCCCCCC(=O)NO)c1`, in assay [1], the Potency result is “inactive”. For the same compound, the Potency in assay [2] was 515 nM (active).

Source of the values: PubChem BioAssay (NCATS).
